Compound activity from PubChem BioAssay.
Most compounds without a hit are left out; they make up all but 0.92% or so of the library.
RecA intein inh = Mtb RecA intein splicing inhibitors, primary screen, biochemical, fluorescence, HTS. AID 2221, 2009. Protein RecA (Mycobacterium tuberculosis (strain ATCC 25618 / H37Rv)), P9WHJ3. cell-free RecA intein splicing. 290,000 compounds, 0.75% hits. inhibition, % (test concentration not listed); in the data active = inhibition above about 30%;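 note: 0% = vehicle wells and 100% = reference inhibitor control wells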
Mtb bLac sens = beta-lactam sensitization of Mtb H37Rv, H37Rv; M. tuberculosis H37Rv growth with meropenem, percent inhibition; inhibition, % at 25 µM; 330,000 compounds, 0.27% hits;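 note: growth measured after seven days incubation then overnight dye step; 0% = bacteria only wells and 100% = bacteria with antibiotic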
FadD28 binding = inhibitors of FadD28 bisubstrate probe binding, primary screen, biochemical, fluorescence polarization, single point | inhibition, % at 12.5 µM | 360,000 compounds, 0.22% hits; in the data active = inhibition above about 8.5%, passing the limit was not always enough
Mtb UGM inh = M. tuberculosis UGM enzyme inhibitors, primary screen, biochemical, fluorescence polarization, single point; UDP-galactopyranose mutase (Mycobacterium tuberculosis (strain ATCC 25618 / H37Rv)), …; purified UGM, fluorescence polarization probe displacement; inhibition, % at 10 µM; 320,000 compounds, 0.06% hits; AID 504406, 2011; in the data active = inhibition above about 10%, passing the limit was not always enough
Rv3671c inh = Rv3671c serine protease inhibitors, primary screen, biochemical, fluorescence polarization, M. tuberculosis H37Rv | AID 2606, 2010 | 320,000 compounds, 0.048% hits | inhibition, % at 5.96 µM; in the data active = inhibition above about 38%;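 note: extracellular domain of Rv3671c used as enzyme; 0% = enzyme with DMSO and 100% = no enzyme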
Target sequence (P9WHR9 whole entry, looked up, the tested form may be a part): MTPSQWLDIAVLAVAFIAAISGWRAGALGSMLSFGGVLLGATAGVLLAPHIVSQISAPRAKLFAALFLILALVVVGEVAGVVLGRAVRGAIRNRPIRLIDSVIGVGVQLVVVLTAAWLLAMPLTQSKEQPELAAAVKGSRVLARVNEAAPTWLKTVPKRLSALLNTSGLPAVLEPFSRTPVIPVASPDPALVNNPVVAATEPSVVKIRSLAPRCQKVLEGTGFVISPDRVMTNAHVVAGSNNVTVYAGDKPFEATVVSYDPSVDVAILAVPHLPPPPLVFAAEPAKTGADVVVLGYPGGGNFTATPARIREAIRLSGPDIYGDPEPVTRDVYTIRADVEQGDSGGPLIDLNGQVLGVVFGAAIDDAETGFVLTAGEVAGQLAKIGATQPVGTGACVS
Mtb hypoxia inh = PubChem AID 1159583; M. tuberculosis hypoxia-regulated fluorescent reporter, fluorescence; fluorescence inhibition, % (concentration not given with the values); 300,000 compounds, 0.1% hits; in the data active = fluorescence inhibition mostly above about 23%, no sharp cut-off; inactive = mostly below about 17%
GFP chromo cs = counter-screen: blocks GFP chromophore formation, dose response, counter-screen, biochemical, fluorescence, homogeneous | 2,100 compounds, 83% hits | AID 434968, 2010 | cell-free GFP chromophore formation | EC50, µM | shares compounds with RecA intein inh
Starred values were filed as active, the others as inactive. Unless noted, the rule behind the calls is not given here.

For COc1ccc(C(=O)/C=C2\C(=O)Nc3ccc(Br)cc32)cc1 the results were FadD28 binding -6.4.
For Cc1ccc(S(=O)(=O)c2c(N)n(CCC(C)C)c3nc4ccccc4nc23)cc1 the results were RecA intein inh 84.5*, Mtb bLac sens -0.4, FadD28 binding 1.0, Mtb UGM inh -0.2, Rv3671c inh -48.8, Mtb hypoxia inh 2.1 and GFP chromo cs 10.9*.
Cc1cccc2c1NC(=O)/C2=C\C(=O)c1cccs1 was read as RecA intein inh 20.1, Mtb bLac sens -1.4, FadD28 binding -0.2, Mtb UGM inh 3.2, Rv3671c inh 1.1 and Mtb hypoxia inh 15.6.
Cc1ccc(C)c(NC(=O)CN(C)C(=O)c2cc(S(=O)(=O)N3CCOCC3)ccc2N2CCCC2)c1 was read as RecA intein inh -1.4, Mtb bLac sens -8.4, FadD28 binding -1.8, Mtb UGM inh 2.0, Rv3671c inh -6.2 and Mtb hypoxia inh 2.5.
Screening O=C(NC1C(=O)NNC1c1ccc(Cl)cc1)c1ccc(F)cc1 (stereo not drawn) returned RecA intein inh 69.7*, Mtb bLac sens -9.6, FadD28 binding -2.9, Mtb UGM inh 1.8, Rv3671c inh -15.3, Mtb hypoxia inh 7.2 and GFP chromo cs 29.9*.
`CC(=O)c1ccc(N2CCN(C(=O)c3cc(-c4ccncc4)nc4ccc(Br)cc34)CC2)cc1` gave RecA intein inh 4.3, Mtb bLac sens 16.9, FadD28 binding -2.1, Mtb UGM inh -2.2, Rv3671c inh -6.4 and Mtb hypoxia inh -5.1.
Screening CC1CCCCC1NC(=O)COC(=O)/C=C/c1ccco1 (stereo not drawn) returned Mtb bLac sens 2.9, FadD28 binding -1.5, Mtb UGM inh 6.0, Rv3671c inh 0.3 and Mtb hypoxia inh -6.2.
O=c1[nH]c(Nc2ccccc2)cc2cc(Br)ccc12 was read as RecA intein inh 89.7*, Mtb bLac sens 20.7, FadD28 binding -1.2, Mtb UGM inh -1.5, Rv3671c inh -153.2, Mtb hypoxia inh 19.2 and GFP chromo cs 6.01*.
For CCOC(=O)C1=C(COC(=O)c2sccc2C)NC(=O)NC1C (stereo not drawn) the results were Mtb bLac sens -4.0, FadD28 binding -0.9, Mtb UGM inh -1.0, Rv3671c inh -4.8 and Mtb hypoxia inh -0.1.
Screening CCc1cccc(NC(=O)C2CCN(S(=O)(=O)c3ccc4c(c3)CC(C)N4C(C)=O)CC2)c1 (stereo not drawn) returned RecA intein inh 1.9, Mtb bLac sens -10.4, FadD28 binding -1.6, Mtb UGM inh 1.1, Rv3671c inh -3.7 and Mtb hypoxia inh -7.1.
`COc1ccc(C2C(C#N)=C(N)Oc3cc(C)n(CCN4CCOCC4)c(=O)c32)cc1OC` (stereo not drawn) gave RecA intein inh -1.5, Mtb bLac sens -11.3, FadD28 binding -1.4, Mtb UGM inh -0.6, Rv3671c inh -6.0 and Mtb hypoxia inh 8.6.
For COc1cc(C2CC(c3cccs3)=NN2C(=O)CCl)ccc1OC(F)F (stereo not drawn) the results were RecA intein inh 80.0*, Mtb bLac sens 98.2, FadD28 binding -1.8, Mtb UGM inh 0.6, Rv3671c inh -3.7 and GFP chromo cs 1.8*.
`COc1ccc(Cn2c(O)c(/C=N/NC(=O)c3ccccc3O)c(=O)[nH]c2=O)cc1` gave RecA intein inh 30.7*, Mtb bLac sens 2.6, FadD28 binding 16.8*, Mtb UGM inh 0.5, Rv3671c inh -12.7, Mtb hypoxia inh -9.5 and GFP chromo cs >38.
Screening CCN1C(=O)c2c(C)nc3ccccc3c2C1=O returned RecA intein inh 47.4*, Mtb bLac sens -1.1, FadD28 binding -3.0, Mtb UGM inh -0.1, Rv3671c inh 3.9, Mtb hypoxia inh 3.3 and GFP chromo cs 2.24*.
`O=C(CN1C(=O)/C(=C2\SC(=S)N(CCS(=O)(=O)O)C2=O)c2ccccc21)Nc1cccc(Br)c1` gave RecA intein inh 45.8*, Mtb bLac sens 0.7, FadD28 binding -0.8, Mtb UGM inh 3.5, Rv3671c inh -2.3, Mtb hypoxia inh 0.0 and GFP chromo cs 25*.
CN(C1=C(NC(=O)c2ccccc2)C(=O)c2ccccc2C1=O)C1CCS(=O)(=O)C1 (stereo not drawn) was read as RecA intein inh 92.5*, Mtb bLac sens 7.8, FadD28 binding 1.4, Mtb UGM inh -0.5, Rv3671c inh -112.9, Mtb hypoxia inh 13.5 and GFP chromo cs 2.66*.
Screening O=C(NNC(=O)c1ccc(NC(=O)c2ccccc2)cc1)c1ccc(F)cc1 returned RecA intein inh -1.5, Mtb bLac sens -5.3, FadD28 binding -4.5, Mtb UGM inh 0.6, Rv3671c inh -7.9 and Mtb hypoxia inh 8.0.
`Cc1cc(O)c(C(C)C)cc1N=Cc1ccccc1O` gave RecA intein inh 51.5*, Mtb bLac sens 0.1, FadD28 binding -3.0, Mtb UGM inh 1.4, Rv3671c inh -11.4, Mtb hypoxia inh 2.3 and GFP chromo cs 15.3*.
Cc1ccc(C(C)C)c(OCc2ccc(C(=O)NN=Cc3cccc(O)c3O)cc2)c1 was read as Mtb hypoxia inh 4.6.
For CCOc1ccccc1N1CCN(C(=O)c2ccc(-c3ccc(OC(C)=O)cc3)cc2)CC1 the results were RecA intein inh 31.2*, Mtb bLac sens 75.9, FadD28 binding -0.1, Mtb UGM inh -2.7, Rv3671c inh 3.2, Mtb hypoxia inh 11.9 and GFP chromo cs >38.
COc1cc(C2C(C#N)=C(N)Oc3n[nH]c(-c4cccnc4)c32)cc(Br)c1O (stereo not drawn) was read as RecA intein inh 81.0*, Mtb bLac sens 6.5, FadD28 binding -0.7, Mtb UGM inh -0.7, Rv3671c inh -42.4, Mtb hypoxia inh 0.6 and GFP chromo cs 14.2*.
Screening CCN(CC)CCNC(=O)c1ccc(Cl)c(S(=O)(=O)Nc2ccc(Cl)cc2)c1 returned RecA intein inh 0.0, Mtb bLac sens -7.3, FadD28 binding -3.2, Mtb UGM inh 1.1, Rv3671c inh -6.8 and Mtb hypoxia inh 8.7.
CCCCCn1c(NC(=O)c2ccco2)c(S(=O)(=O)c2ccc(C)cc2)c2nc3ccccc3nc21 was read as RecA intein inh 80.0*, Mtb bLac sens -4.9, FadD28 binding 0.6, Mtb UGM inh 1.1, Rv3671c inh -18.7, Mtb hypoxia inh 8.6 and GFP chromo cs >38.
COc1ccccc1Nc1cc2cc(Br)ccc2c(=O)[nH]1 was read as RecA intein inh 46.8*, Mtb bLac sens -4.2, FadD28 binding -0.8, Mtb UGM inh 2.3, Rv3671c inh -120.9, Mtb hypoxia inh 3.1 and GFP chromo cs 7.77*.
Screening C[C@]12c3[nH]c4ccccc4c3CCN1C(=O)C(CC(=O)NCc1ccco1)C[C@@H]2C(=O)N1CCOCC1 (stereo partly drawn) returned Mtb bLac sens 0.2, FadD28 binding -3.3, Mtb UGM inh -0.4 and Rv3671c inh -3.8.
